From PubChem BioAssay
TDP1 cell noCPT: qHTS for Inhibitors of human tyrosyl-DNA phosphodiesterase 1 (TDP1): qHTS in cells in absence of CPT | DT40 Tdp1-/- hTDP1 cells, no CPT, ATP luminescence, 48 h | Potency, µM (top dose mostly 46.2 µM), for inactives: at the highest dose activity change, negative = growth inhibition, usual class: inhibitors | 420,000 compounds, 15% hits; also: nearly all actives have a fitted effect of over 55% in size
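A cellular qHTS used chicken DT40 cells lacking endogenous Tdp1 but carrying stably transfected human TDP1. Compounds were applied without camptothecin, and cell growth kinetics were judged by ATP-dependent luminescence after ≥48 hr.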
DT40 TDP1 CPT: DT40-hTDP1 cell growth loss with CPT. chicken DT40 Tdp1-/-;hTDP1 cells + 20 nM CPT, ATP luminescence, 48 h. Potency, µM (titrated, usually from 46.2 µM), inactives show at the highest dose activity change, negative = growth inhibition, actives largely listed as inhibitors. 420,000 compounds, 12% hits; also: nearly all actives have a fitted effect of over 55% in size
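Cell growth measured by CellTiter-Glo luminescence after a minimum 48 h, 37 C compound exposure with 20 nM CPT in Tdp1-knockout DT40 cells stably expressing hTDP1, seeded 400/well; qHTS titration format.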
KB-V1 cytotox: kills drug-selected multidrug resistant KB-V1 cells; KB-V1 MDR cells viability, CellTiter-Glo, 72 h; Potency, µM (doses to about 46.1 µM), actives largely listed as cytotoxic; 400,000 compounds, 3.4% hits; AID 1347076; also: nearly all actives have a fitted effect of over 60% in size
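Cytotoxicity toward P-gp-expressing KB-V1 cells was determined as loss of CellTiter-Glo luminescence after 72 h at 37 degrees C. Compounds were tested in quantitative HTS format across a concentration range, with curves fitted to normalized data.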
KB-3-1 cytotox: kills parental KB-3-1 adenocarcinoma cells | KB-3-1 viability, CellTiter-Glo ATP luminescence, 72 h | Potency, µM (series often up to 46.1 µM), most hits filed as cytotoxic | 400,000 compounds, 1.4% hits; also: nearly all actives have a fitted effect of over 60% in size
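Using CellTiter-Glo luminescence, growth of non-resistant KB-3-1 adenocarcinoma cells is assessed 72 h after pin-tool compound addition at 37 °C. Normalized responses across the concentration series yield fitted curves.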
HT1080-NT tox: kills 2HG-producing HT-1080-NT fibrosarcoma cells; Potency, µM (top dose mostly 46.1 µM), for the others: at the top dose activity, negative = less viability, actives largely listed as cytotoxic; HT-1080-NT fibrosarcoma viability, CellTiter-Glo ATP luminescence, 48 h; 360,000 compounds, 1.6% hits;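 also: NT is the 2HG producing partner of a matched IDH1 knockdown line; 0% = DMSO-treated cells and -100% = media-only wells without cells; nearly all actives have a fitted effect of over 55% in size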
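Read-out is CellTiter-Glo luminescence after 10 minutes at room temperature, following 48 hours' compound treatment of HT-1080-NT cells (750 cells/well, RPMI, 5% FBS, 37 degrees C).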
HT1080 IDH1KD tx: kills HT-1080 cells with IDH1 knockdown; HT-1080 IDH1 knockdown viability, ATP luminescence, 48 h; Potency, µM (titrated, usually from 46.1 µM), for inactives: at the top dose activity, negative = toxicity, hits mostly cytotoxic; 360,000 compounds, 2% hits;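 also: 0% = DMSO wells and -100% = cell-free medium wells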
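Viability of IDH1-knockdown HT-1080 fibrosarcoma cells was assessed by CellTiter-Glo after 48 h at 37 °C with titrated compound; concentration-effect curves were classified by fit quality and response size.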
* hit, by the source's call; i = inactive; ? = inconclusive; / = not tested or not shown; [ ] = another dose, or the depositor's remark. Only some compounds are listed: those with a hit (about 19% of all), similar ones and a draw of the others. Calls follow the shape of the dose curve; as a rule, active = well fitted curve in the direction sought with a large enough effect; inconclusive = small, poorly fitted or top-dose-only effect, or another doubt; inactive = no such curve, though single readings can be large; an effect the other way counts as inactive or inconclusive. Unless noted, % is scaled to controls: 0 for no effect and ±100 for the full control effect; potency is read from the fitted curve at half-maximal effect.

SMILES	TDP1 cell noCPT	DT40 TDP1 CPT	KB-V1 cytotox	KB-3-1 cytotox	HT1080-NT tox	HT1080 IDH1KD tx
O=C(Nc1ccc(F)cc1)Nc1nnc(Cc2ccccc2)s1	?	-15%	i	i	-5%	-13%
O=C(CCN1C(=O)/C(=C/c2ccc(F)cc2)SC1=S)NCCc1ccc(O)cc1	?	-13%	i	i	-6%	5%
CCOc1ccccc1N1CCN(C(=O)NCc2ccc(Cl)cc2)CC1	?	-26%	?	i	-17%	0%
CCOc1ccc(NC(=O)c2ccc(F)c(S(=O)(=O)N3CCN(c4ccccn4)CC3)c2)cc1	16µM*	?	2.3µM*	i	-18%	?
CC(C)Oc1ccc(OCCCN2CCCCCC2)cc1	-22%	-1%	i	i	-11%	-3%
O=C(c1nc2ccccc2[nH]1)c1ccccc1[N+](=O)[O-]	-21%	3%	i	?	-1%	2%
CC1CCN(C(=O)c2[nH]cnc2C(=O)Nc2ccccc2F)CC1	-13%	-10%	?	i	-6%	-3%
CCOc1cc(C)nc(NCCc2ccc(OC)c(OC)c2)n1	20µM*	?	?	i	0%	-1%
COc1cc(-c2cnc3ccccc3c2)cc2c1OCCN(S(=O)(=O)C[C@]13CC[C@H](CC1=O)C3(C)C)C2	?	22%[9.04 µM]	/	/	/	/
O=C1c2ccccc2-c2onc3c(N4CCN(CCO)CC4)cc(N4CCN(C(=O)c5ccco5)CC4)c1c23	15µM*	?	?	?	?	?
CCOc1ccc(S(=O)(=O)N(CC(N)=O)c2ccc(C)cc2)cc1	-24%	-22%	i	i	-1%	-5%
Fc1ccc(-n2cc(CNCCc3ccccn3)c(-c3ccccc3Cl)n2)cc1	7.3µM*	9.2µM*	21µM*	?	21µM*	21µM*
Cc1cccc(C)c1NC(=O)CN(Cc1ccccc1)Cc1ccccc1	21µM*	?	?	i	?	?
O=Nc1c(-c2ccccc2)cc2ccccn12	-21%	?	i	i	-4%	10%
CCOC(=O)c1cccc(Nc2nc(C(=O)OCC)nc3ccccc23)c1	3.3µM*	4.1µM*	?	i	/	/
Cc1ccc(OCC(O)Cn2c3ccccc3c3ccccc32)cc1 (centres undefined)	13µM*	?	?	i	?	?
CCCCSc1nnc(-c2ccccc2)c2ccccc12	?	?	i	i	1%	2%
CCOc1ccc(OCCNC(=O)c2ccc3c(c2)nnn3CC)cc1	-8%	-26%	23µM*	i	-6%	-6%
C/C(=N\O)c1ccc(OCC(=O)N2CCCCC2)cc1	-7%	-4%	/	/	/	/
CCCN1C(=O)S/C(=C\c2ccc(N3CCOCC3)o2)C1=O	21µM*	?	?	?	?	?
O=C1CN(C(=O)COc2ccc(Cl)c(Cl)c2)c2ccccc2N1	-20%	-10%	i	i	1%	-4%
CC(C)c1c(C(=O)Nc2ccccc2)c(-c2ccccc2)c(-c2ccc(F)cc2)n1CC[C@@H](O)C[C@@H](O)CC(=O)O	15µM*	?	/	/	/	/
COc1ccc(NC(C)C(=O)N/N=C/c2ccccc2OCc2cccc(Br)c2)cc1 (centres undefined)	?	?	?	23µM*	-27%	-18%
Cc1c(C(=O)NC(C)(C)CO)sc2ncnc(NCCN(C)C)c12	-10%	12%[9.04 µM]	/	/	/	/
CCCCNc1c(-c2ccc(-c3ccc(OC)cc3)c(OC)c2)nc2ccccn12	13µM*	18µM*	?	?	-11%	-25%
SMILES	TDP1 cell noCPT	DT40 TDP1 CPT	KB-V1 cytotox	KB-3-1 cytotox	HT1080-NT tox	HT1080 IDH1KD tx
O=C(NCc1ccccc1)Nc1nnc(-c2ccncc2)s1	/	/	i	i	/	/
COc1ccc(CNC(=O)COC(=O)c2c(NC(C)=O)sc(C)c2C)cc1OC	23µM*	?	i	i	-14%	-19%
CNc1cc(N2CCCC2)ccc1[N+](=O)[O-]	18%	-1%	i	i	8%	5%
CN1CCN(NC(=O)c2cc(-c3ccc(Br)s3)nc3ccccc23)CC1	7.3µM*	?	i	i	21µM*	23µM*
Cc1ccc(S(=O)(=O)c2nc(C)c3c(n2)CCC3)cc1	-12%	-9%	i	i	-3%	1%
CC(C)n1c(NCc2cccs2)nc2ccccc21	-5%	-18%	i	i	11%	23%
COc1ccc(OC)c(/C=N/Nc2cc(C)nc(N3CCOCC3)n2)c1	16µM*	?	i	i	2%	11%
CN(C(=O)c1ccccc1)c1ccccc1C(=O)NCCc1ccccc1	?	?	i	i	1%	1%
Cn1c2c(c(=O)[nH]c1=O)C(c1ccc(O)cc1)C1=C(N2)c2ccccc2C1=O (centres undefined)	23µM*	10µM*	i	i	-6%	-27%
N#CC1=C(N)Oc2c(ccc3cccnc23)C1c1ccccc1 (centres undefined)	4.1µM*	5.2µM*	i	5.2µM*	?	?
CCOc1ccc(-c2nnc(SCC(=O)Nc3cc(C)on3)o2)cc1	?	8.2µM*	i	i	2%	-23%
COc1ccc(CC(N)c2csc(NC(=O)c3ccc(OC)cc3)n2)cc1 (centres undefined)	21µM*	16µM*	i	i	?	-22%
CCc1ccc(NC(=O)Cc2c(C(=O)O)n(C)c3ccccc23)cc1	1%	-2%	i	i	-4%	-17%
COc1ccc(CN(C(=O)CSc2nnc(-c3c[nH]c4ccccc34)o2)c2ccc(F)cc2)cc1OC	9.2µM*	8.2µM*	15µM*	?	?	?
Cc1nc(N)ncc1CCC1OCCO1	-12%	2%	i	i	7%	10%
C=CCNc1nc(Cl)nc(Nc2ccc([N+](=O)[O-])cc2)n1	14%	0%	i	i	-1%	14%
Cc1cccc(C)c1NC(=O)CN(C)C(=O)c1cccc(S(=O)(=O)N2CCN(c3ccc(F)cc3)CC2)c1	7.3µM*	12µM*	?	?	?	-25%
O=C1NC[C@@H](CCCCN2C[C@H](Cc3ccc(O)cc3)N(Cc3ccccc3)C(=O)C2=O)N(CC2CCCCC2)C1=O	-13%	-16%	?	i	15%	13%
O=C(N/N=C/c1cn(-c2cccs2)nc1-c1ccccc1)c1ccccc1O	8.2µM*	13µM*	?	i	?	21µM*
C[C@]12CC[C@H](O)CC1=CCC1C2CC[C@@]2(C)C1CC[C@@H]2NCc1ccccc1 (some centres undefined)	21µM*	21µM*	?	i	-2%	-10%
O=C(CC(=O)Nc1cccc(Cl)c1)N/N=C\c1ccccc1	0.29µM*	?	i	i	-2%	-9%
